From ChEMBL document CHEMBL4888484, “Replenishing the malaria drug discovery pipeline: Screening and hit evaluation of the MMV Hit Generation Library 1 (HGL1) against asexual blood stage Plasmodium falciparum ,using a nano luciferase reporter read-out” (2022)
The campaign covered roughly 4,800 compounds. About 410 (8.5%) showed an effect of 50% or more. This is one part of a sample in which strong results are shown more often than they occur.

These compounds were tested on Plasmodium falciparum (assay: Confirmatory screen in NF54 pLDH assay, in single point, at 2uM, 72h). Settings: timepoint 72 hour.
Assay type: functional, Erythrocyte
For `COc1ccc2nc(C(F)(F)F)nc(N3CCNC(=O)CCN(C(=O)C(F)=C4CCCC4)CC3)c2c1`, the “% Inhibition” value was 14%. With `O=C(c1cccc(COc2ccc(Br)cc2)c1)N1CCN(Cc2ccccc2)CC1` the “% Inhibition” value was -14%. For `COc1cc(C(=O)NC2CCCCC2)cc2occc12`, the “% Inhibition” value was 0%. `O=C(CC(F)(F)F)NCc1ccccn1` was tested, and the “% Inhibition” value was -21%. For `O=C(C[C@H]1CCC(=O)N(Cc2ccccc2)CC1)NC1CCN(Cc2ccccc2)CC1`, the “% Inhibition” value was 6%. `CCC(=O)N1CCC(Nc2cccc(-c3nc(C4CC4)n[nH]3)c2)CC1` was tested, and the “% Inhibition” value was -24%. In the case of `Cc1n[nH]cc1Nc1ccnc(C(C)(C)C)n1`, the “% Inhibition” value was 7%. In the case of `O=C1CCCc2nc3[nH]n(-c4ccccc4)c(=O)c3cc21`, the “% Inhibition” value was 13%. With `CCc1c(NC(=O)[C@@H](C)C2CC2)nnn1CCc1ccc(OC)cc1` the “% Inhibition” value was 12%. For `COc1ccc2c(c1)OC13CCN(C)CC1C2C(C(=O)c1ccccc1OC)C(=O)N3` (stereo unspecified), the “% Inhibition” value was 10%. For `COc1ccc(C(=O)n2nc(Nc3ccccc3Cl)cc2Nc2ccccc2Cl)cc1`, the “% Inhibition” value was 12%. In the case of `CCc1ccc(C(=O)N2CCCN(c3nc(C4CCOCC4)nc4c3cnn4-c3ccccc3)CC2)cc1`, the “% Inhibition” value was -7%. In the case of `CCCCCc1c(C)nc2[nH]n(-c3ccccc3)c(=O)c2c1O`, the “% Inhibition” value was -22%. `CC(C)(C)c1noc(OCc2cccc(C#N)c2)n1` was tested, and the “% Inhibition” value was 14%. In the case of `C[C@@H](CNc1nc(-c2ccccc2)nc2nc(-c3ccc(Cl)cc3)oc12)N1CCCCC1`, the “% Inhibition” value was 76%. With `COc1cc(CNC2CCCCC2)cc(Br)c1OCc1ccccc1Cl` the “% Inhibition” value was 8%. With `O=C(CCc1nc2ccccc2c(=O)[nH]1)Nc1ccc(-n2cnnn2)cc1` the “% Inhibition” value was 6%. For `Cc1nn(C)c(C)c1CNc1ccc2c(c1)CCC(=O)N2`, the “% Inhibition” value was -13%. For `Fc1ccc(COc2ccc3ccccc3c2CNc2ccc(Br)cc2)cc1`, the “% Inhibition” value was 10%. `Cn1c(Cc2n[n+]3c(-c4ccccc4)cc(-c4ccccc4)nc3n2C)n[n+]2c(-c3ccccc3)cc(-c3ccccc3)nc12` was tested, and the “% Inhibition” value was 95%. For `Cc1ccc2c(c1)c1c(n2S(=O)(=O)c2ccc(C(C)(C)C)cc2)CCCN(C)C1`, the “% Inhibition” value was 94%. In the case of `NS(=O)(=O)c1ccc(CCNc2nc(-c3ccccc3)nc3ccccc23)cc1`, the “% Inhibition” value was 5%. In the case of `N#Cc1ccccc1OCc1csc(-c2ccccn2)n1`, the “% Inhibition” value was 6%. For `CCn1nc(-n2cnnc2)c(NS(=O)(=O)c2cccc(Cl)c2)c1C`, the “% Inhibition” value was 3%. With `CC(C)c1ccc(-c2nc(CN3CCCCC3)cc(CN3CCCCC3)c2O)cc1` the “% Inhibition” value was 95%. `CC(C)(C)CC(C)(C)NC(=O)c1ccc2nc(N3C(=O)CCC3=O)sc2c1` was tested, and the “% Inhibition” value was 9%. For `O=C(NCC1CC12CCc1ccccc12)NC1CC2CCC1O2` (stereo unspecified), the “% Inhibition” value was 1%. For `COc1ccc(-c2cc(C(=O)N[C@H]3CCN(c4ccc(=O)[nH]n4)C3)c(C)n2C)cc1`, the “% Inhibition” value was 58%. In the case of `CCOCCC1(CN=C(N)N2CCCCC2)CCCC1`, the “% Inhibition” value was 5%. With `CCC(C(=O)Nc1cc(C)on1)(C(F)(F)F)C(F)(F)F` the “% Inhibition” value was 9%. With `CCn1cc(S(=O)(=O)N(C)Cc2nn(CC)cc2Cl)cn1` the “% Inhibition” value was 8%. For `COc1ccsc1S(=O)(=O)N(CCN(C)C)C1CCCC1`, the “% Inhibition” value was -9%. With `COc1ccc(NC(=O)CN2N=C(C(=O)Nc3ccccc3)CCC2=O)cc1` the “% Inhibition” value was -2%. `O=C(Nc1cnc2ccccc2c1)c1ccccc1C(=O)c1ccc(F)cc1` was tested, and the “% Inhibition” value was 94%. `O=C(N[C@H]1CC12CC2)c1ccncc1F` was tested, and the “% Inhibition” value was -22%. With `COc1cccc(NC(=O)c2ccc3c(c2)N(C)[C@@H]2CCCCCN2C3=O)c1` the “% Inhibition” value was 9%. For `O=C(Nc1ccccc1Cl)Nc1cccc2c(-c3ccccc3)c(C(=O)N3CCOCC3)[nH]c12`, the “% Inhibition” value was 12%. For `CCC(=O)O[C@@]1(c2ccc(C3CC3)cc2)CCCN(Cc2ccccc2)C1`, the “% Inhibition” value was -1%. With `CC(=O)c1ccc(C(C)(C)C)cc1NC(=O)C(C)C` the “% Inhibition” value was 8%. For `CCc1ccc(NC(=O)[C@@H]2CCn3c(C(=O)c4ccccc4)ccc32)cc1`, the “% Inhibition” value was 6%. With `CC12CN(S(=O)(=O)c3ccc4c(c3)OCCO4)C3(C(=O)OCc4ccccc4)CC1CCC23C` (stereo unspecified) the “% Inhibition” value was 64%. In the case of `COc1ccccc1C1c2[nH]c3ccccc3c2C[C@H]2C(=O)N(CC(O)c3ccccc3)CC(=O)N12` (stereo partly specified), the “% Inhibition” value was 12%. With `COc1ccc(S(=O)(=O)N2CCC(c3cc(N)on3)CC2)cc1Cl` the “% Inhibition” value was 40%. With `c1ccc(-c2ccccc2NCn2nnc3ccccc32)cc1` the “% Inhibition” value was -9%. For `O=C(NCCc1ccc(O)cc1)c1ccc2n[nH]c(=O)n2c1`, the “% Inhibition” value was -20%. `CC(C)[C@@H]1CCc2ccccc2N1Cc1nc(N)nc(N(C)C)n1` was tested, and the “% Inhibition” value was 6%. For `Cc1nn(-c2ncc(C(F)(F)F)cc2Cl)c(=O)n1-c1ccc(OCc2ccccc2)cc1`, the “% Inhibition” value was -12%. With `Cn1c(=O)c2c(ncn2CC(=O)N(Cc2ccccc2)C2CC2)n(C)c1=O` the “% Inhibition” value was 2%. In the case of `C[C@H](NC(=O)c1cocn1)c1ccccc1NC(=O)c1cocn1`, the “% Inhibition” value was -7%. For `COc1ccc2nc(O)c(C(=O)Nc3ccc4c(c3F)CCNC4)cc2c1`, the “% Inhibition” value was 101%. For `Cc1[nH]n(-c2nc(C(F)(F)F)cc(=O)[nH]2)c(=O)c1CCO`, the “% Inhibition” value was -9%. `COCCN(Cc1c(-c2ccccc2)noc1N1CCN(C)CC1)C(=O)c1ccc(C)cc1` was tested, and the “% Inhibition” value was 12%. For `CC1CCCN(C2(N3CCCC(C)C3)C(=O)Nc3ccc(F)cc32)C1` (stereo unspecified), the “% Inhibition” value was 19%. In the case of `N=C(N)NCc1ccc(COCc2ccccc2)cc1`, the “% Inhibition” value was 17%. `Cc1csc(NC(=O)NCCc2cc(F)cc3c2OCOC3)n1` was tested, and the “% Inhibition” value was -14%. `COc1nc(-c2cccc(C(=O)NCC3CCOCC3)c2)ncc1F` was tested, and the “% Inhibition” value was 80%. For `Cc1c(C)n(C[C@@H](O)CNC2CCCC2)c2c(Cl)cccc12`, the “% Inhibition” value was -18%. `COCc1nsc(N2CCC(c3c(F)cccc3F)CC2)n1` was tested, and the “% Inhibition” value was 7%. In the case of `CCn1ncc(-c2cc(C(F)(F)F)c3c(C(C)C)nn(-c4ccc(F)cc4)c3n2)c1C`, the “% Inhibition” value was -1%. `Cc1ccc(O)c(CNCC2(c3ccccc3Cl)CCOCC2)n1` was tested, and the “% Inhibition” value was 98%. With `COc1cccc(C(=O)c2c[nH]c(C(=O)NCc3cccc(C(F)(F)F)c3)c2)c1` the “% Inhibition” value was 6%. With `O=C1C[C@@H](C(=O)N2CCC3(CCCCC3)C2)CCN1` the “% Inhibition” value was 10%. `Cc1nonc1NC(=O)CCCC1CCCC1` was tested, and the “% Inhibition” value was 8%. With `Cn1c(C(=O)N2CC[C@H](N)C2)ccc1-c1cccc(Br)c1` the “% Inhibition” value was 11%. `Cc1nnc2ccc(S(=O)(=O)N(Cc3ccc(F)cc3)c3cccc(Cl)c3)cn12` was tested, and the “% Inhibition” value was 14%. For `Cn1cc(-c2ccc(F)cc2)c2nc[nH]c(=O)c21`, the “% Inhibition” value was 10%.
